# This is part of a sample that, as a whole, favours compounds with a hit. Of some 79,000 tested, about 15% had one in any assay. Values without a mark were called inactive. Activity calls are given as the source filed them. No stated cut-off is given here; in the data, active means growth inhibition above about 70%; inactive means the rest.
# Test: NCI Yeast Anticancer Drug Screen. Data for the mec2-1 strain (AID 157)
# Conditions: S. cerevisiae mec2-1 strain, at 50.0 µM (retest, dose inferred, filed as 5.0), stronger effect = higher value
# Procedure, shortened: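 Strain: mec2-1 (DNA repair/cell cycle alteration). Compound exposure, then growth measured; inhibition expressed relative to vehicle.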
row,SMILES,growth inhibition
1,OC1C2COc3nc4ccccc4n3C(O2)C1O (stereo not given),-57%
2,CN(C)CC1Cc2ccsc2C1=O (stereo not given),75% (active)
3,CCCC(O)C[N+](=O)[O-] (stereo not given),6%
4,CC1=NC(C)=C(/C(C)=N/NC(=O)c2ccccc2O)C(C)/C1=C(/C)NNC(=O)c1ccccc1O (stereo not given),12%
5,O=[N+]([O-])c1cccc(S(=O)(=O)N/N=C/c2cc(I)cc([N+](=O)[O-])c2O)c1,2%
6,CNC(=O)OC(C)CN1c2ccccc2Sc2ccc(Cl)cc21 (stereo not given),99% (active)
7,O=[N+]([O-])c1ccc(NSc2ccccc2)cc1,99% (active)
8,CCOc1ccc2c(c1)nc1ccccc1[n+]2CC,33%
9,O=C1C=CC(=O)c2c(O)c(N3CCN(CCO)CC3)c(Cl)c(O)c21,99% (active)
10,O=C1CSC(c2cccc([N+](=O)[O-])c2)N1c1ccc(-c2ccc(-n3c(-c4ccccc4)nc4ccccc4c3=O)cc2)cc1 (stereo not given),36%
11,CCC(=O)c1ccc2ccc3ccccc3c2c1,34%
12,N#CSCc1c(Cl)cccc1Cl,48%
13,O=[N+]([O-])/C(C(Cl)=C(Cl)Cl)=C(/Sc1ccccc1)N1CCOCC1,99% (active)
14,COc1c2occc2c(OC)c2c(C)c(C(=O)OCCN3CCOCC3)oc12,5%
15,COc1cnn(-c2ccccc2)c(=O)c1SCc1ccc(Cl)c(Cl)c1,33%
16,COc1ccc(/C=C/c2c[n+]([O-])ccc2[N+](=O)[O-])cc1,97% (active)
17,CS(=O)(=O)OCCCN(CCCOS(C)(=O)=O)c1ccc(C=Nc2ccc(-c3csc(COc4ccc(Br)cc4Br)n3)cc2)cc1,83% (active)
18,O=C(Nc1ccccc1-c1nn(C(=S)Nc2ccccc2)c(=S)n(C(=S)Nc2ccccc2)c1=O)C(F)(F)F,87% (active)
19,Cc1ccc(N=C(N)NN=C(c2ccc(Cl)cc2)c2ccc(Cl)cc2)cc1,38%
20,Cc1cccc(C)c1N1C(=O)C(=O)C(c2nc3ccccc3s2)/C(=N/NC(=O)c2ccccc2O)C1=O (stereo not given),16%

row,SMILES,growth inhibition
1,CN(C)CC1CC/C(=C\c2ccc(O)cc2)C1=O (stereo not given),98% (active)
2,CCCCCC=C(c1cc(Br)cc(C(=O)O)c1O)c1cc(Br)cc(C(=O)O)c1O,95% (active)
3,CCS(CC)(CC)CC1CCCC2=CCC(P(=O)(c3ccccc3)c3ccccc3)CC21 (stereo not given),18%
4,Cc1c[n+](=O)c2ccccc2n1[O-],-16%
5,O=C1CC(=S)NC(=S)N1,-1%
6,CC1=NN(C(=O)c2ccc(Cl)cc2)C(=O)C1N=Nc1ccc(S(=O)(=O)Nc2ncccn2)cc1 (stereo not given),51%
7,COC(=O)c1cc(=O)n(-c2ccccc2OC)c(SC)n1,73% (active)
8,CCCCN(CCCC)Cc1ccc(NC(C(=O)c2ccccc2)c2ccccc2)cc1 (stereo not given),49%
9,Cn1cc(/C=C/[N+](=O)[O-])c2ccc(OCc3ccccc3)cc21,-7%
10,O=C(c1ccc([N+](=O)[O-])cc1)N1CCCSC1=S,12%
11,CCCCCCCCC(=O)NCCN(CCN)C(=O)CCCCCCCC,98% (active)
12,Cc1nc2sc3c(c2c2nnnn12)CCCC3,29%
13,CCC(CC)(C(=O)Nc1ccc2c(c1)c(=O)c1ccccc1n2C)C(=O)Nc1ccc2c(c1)c(=O)c1ccccc1n2C,86% (active)
14,Cc1ccccc1N1CCN(c2c3c(nc4ccccc24)CCCCC3)CC1,94% (active)
15,O=C(Nc1ccccc1)c1cc(Cl)ccc1O,46%
16,CCCCCCCCCCCCCCCCCCOP(=O)([O-])OC1CC[N+](C)(C)CC1,99% (active)
17,CN(C)c1ccc(C(O)(Cc2cccc(C#N)c2)c2ccc(N(C)C)cc2)cc1,-6%
18,CC(=O)N1CCC(Cc2ccccc2)CC1,80% (active)
19,O=[N+]([O-])c1ccc(-n2ncc3cccnc32)c([N+](=O)[O-])c1,99% (active)
20,CC(C)OC(=O)c1ccc(NCC2=CC(=O)C=CC2=O)cc1Cl,100% (active)

# Same assay, conditions: S. cerevisiae mec2-1 strain, at 50.0 µM, stronger effect = higher value
row,SMILES,growth inhibition
1,OC1C2COc3nc4ccccc4n3C(O2)C1O (stereo not given),5.4%
2,CN(C)CC1Cc2ccsc2C1=O (stereo not given),99.5% (active)
3,CCCC(O)C[N+](=O)[O-] (stereo not given),13.2%
4,CC1=NC(C)=C(/C(C)=N/NC(=O)c2ccccc2O)C(C)/C1=C(/C)NNC(=O)c1ccccc1O (stereo not given),75% (active)
5,O=[N+]([O-])c1cccc(S(=O)(=O)N/N=C/c2cc(I)cc([N+](=O)[O-])c2O)c1,13.1%
6,CNC(=O)OC(C)CN1c2ccccc2Sc2ccc(Cl)cc21 (stereo not given),84.5% (active)
7,O=[N+]([O-])c1ccc(NSc2ccccc2)cc1,92.5% (active)
8,CCOc1ccc2c(c1)nc1ccccc1[n+]2CC,48.6%
9,O=C1C=CC(=O)c2c(O)c(N3CCN(CCO)CC3)c(Cl)c(O)c21,89.8% (active)
10,O=C1CSC(c2cccc([N+](=O)[O-])c2)N1c1ccc(-c2ccc(-n3c(-c4ccccc4)nc4ccccc4c3=O)cc2)cc1 (stereo not given),59.5%
11,CCC(=O)c1ccc2ccc3ccccc3c2c1,26.4%
12,N#CSCc1c(Cl)cccc1Cl,75.8% (active)
13,O=[N+]([O-])/C(C(Cl)=C(Cl)Cl)=C(/Sc1ccccc1)N1CCOCC1,91.8% (active)
14,COc1c2occc2c(OC)c2c(C)c(C(=O)OCCN3CCOCC3)oc12,50.3%
15,COc1cnn(-c2ccccc2)c(=O)c1SCc1ccc(Cl)c(Cl)c1,7.95%
16,COc1ccc(/C=C/c2c[n+]([O-])ccc2[N+](=O)[O-])cc1,72.2% (active)
17,CS(=O)(=O)OCCCN(CCCOS(C)(=O)=O)c1ccc(C=Nc2ccc(-c3csc(COc4ccc(Br)cc4Br)n3)cc2)cc1,92.8% (active)
18,O=C(Nc1ccccc1-c1nn(C(=S)Nc2ccccc2)c(=S)n(C(=S)Nc2ccccc2)c1=O)C(F)(F)F,88.1% (active)
19,Cc1ccc(N=C(N)NN=C(c2ccc(Cl)cc2)c2ccc(Cl)cc2)cc1,98.5% (active)
20,Cc1cccc(C)c1N1C(=O)C(=O)C(c2nc3ccccc3s2)/C(=N/NC(=O)c2ccccc2O)C1=O (stereo not given),56.2%

row,SMILES,growth inhibition
1,CN(C)CC1CC/C(=C\c2ccc(O)cc2)C1=O (stereo not given),93.7% (active)
2,CCCCCC=C(c1cc(Br)cc(C(=O)O)c1O)c1cc(Br)cc(C(=O)O)c1O,85.8% (active)
3,CCS(CC)(CC)CC1CCCC2=CCC(P(=O)(c3ccccc3)c3ccccc3)CC21 (stereo not given),78.7% (active)
4,Cc1c[n+](=O)c2ccccc2n1[O-],-16.6%
5,O=C1CC(=S)NC(=S)N1,-1.7%
6,CC1=NN(C(=O)c2ccc(Cl)cc2)C(=O)C1N=Nc1ccc(S(=O)(=O)Nc2ncccn2)cc1 (stereo not given),13.2%
7,COC(=O)c1cc(=O)n(-c2ccccc2OC)c(SC)n1,89% (active)
8,CCCCN(CCCC)Cc1ccc(NC(C(=O)c2ccccc2)c2ccccc2)cc1 (stereo not given),82.2% (active)
9,Cn1cc(/C=C/[N+](=O)[O-])c2ccc(OCc3ccccc3)cc21,37%
10,O=C(c1ccc([N+](=O)[O-])cc1)N1CCCSC1=S,22.2%
11,CCCCCCCCC(=O)NCCN(CCN)C(=O)CCCCCCCC,93.1% (active)
12,Cc1nc2sc3c(c2c2nnnn12)CCCC3,16.9%
13,CCC(CC)(C(=O)Nc1ccc2c(c1)c(=O)c1ccccc1n2C)C(=O)Nc1ccc2c(c1)c(=O)c1ccccc1n2C,77.7% (active)
14,Cc1ccccc1N1CCN(c2c3c(nc4ccccc24)CCCCC3)CC1,97% (active)
15,O=C(Nc1ccccc1)c1cc(Cl)ccc1O,76% (active)
16,CCCCCCCCCCCCCCCCCCOP(=O)([O-])OC1CC[N+](C)(C)CC1,92.5% (active)
17,CN(C)c1ccc(C(O)(Cc2cccc(C#N)c2)c2ccc(N(C)C)cc2)cc1,55.9%
18,CC(=O)N1CCC(Cc2ccccc2)CC1,18.3%
19,O=[N+]([O-])c1ccc(-n2ncc3cccnc32)c([N+](=O)[O-])c1,93.6% (active)
20,CC(C)OC(=O)c1ccc(NCC2=CC(=O)C=CC2=O)cc1Cl,92.5% (active)

# Source: PubChem BioAssay (NCI)
